Source: the supplement of paper PMC3334620
Whole data set: some 33,000 sequences, median “E-score (-0.5 to 0.5)” near -0.035, cut for the highest 2% near 0.35. The list comes from a sample in which the highest values are over-represented; it also holds similar and randomly drawn sequences.

What follows are sequences tested against T1, Pdr3 (UniProt P33200) (assay: PBM E-score (8-mer binding enrichment) (E-score (-0.5 to 0.5)); higher = stronger / more preferred TF binding). Conditions: protein concentration: 200 nM; construct: GST-full length.
T1 sequence: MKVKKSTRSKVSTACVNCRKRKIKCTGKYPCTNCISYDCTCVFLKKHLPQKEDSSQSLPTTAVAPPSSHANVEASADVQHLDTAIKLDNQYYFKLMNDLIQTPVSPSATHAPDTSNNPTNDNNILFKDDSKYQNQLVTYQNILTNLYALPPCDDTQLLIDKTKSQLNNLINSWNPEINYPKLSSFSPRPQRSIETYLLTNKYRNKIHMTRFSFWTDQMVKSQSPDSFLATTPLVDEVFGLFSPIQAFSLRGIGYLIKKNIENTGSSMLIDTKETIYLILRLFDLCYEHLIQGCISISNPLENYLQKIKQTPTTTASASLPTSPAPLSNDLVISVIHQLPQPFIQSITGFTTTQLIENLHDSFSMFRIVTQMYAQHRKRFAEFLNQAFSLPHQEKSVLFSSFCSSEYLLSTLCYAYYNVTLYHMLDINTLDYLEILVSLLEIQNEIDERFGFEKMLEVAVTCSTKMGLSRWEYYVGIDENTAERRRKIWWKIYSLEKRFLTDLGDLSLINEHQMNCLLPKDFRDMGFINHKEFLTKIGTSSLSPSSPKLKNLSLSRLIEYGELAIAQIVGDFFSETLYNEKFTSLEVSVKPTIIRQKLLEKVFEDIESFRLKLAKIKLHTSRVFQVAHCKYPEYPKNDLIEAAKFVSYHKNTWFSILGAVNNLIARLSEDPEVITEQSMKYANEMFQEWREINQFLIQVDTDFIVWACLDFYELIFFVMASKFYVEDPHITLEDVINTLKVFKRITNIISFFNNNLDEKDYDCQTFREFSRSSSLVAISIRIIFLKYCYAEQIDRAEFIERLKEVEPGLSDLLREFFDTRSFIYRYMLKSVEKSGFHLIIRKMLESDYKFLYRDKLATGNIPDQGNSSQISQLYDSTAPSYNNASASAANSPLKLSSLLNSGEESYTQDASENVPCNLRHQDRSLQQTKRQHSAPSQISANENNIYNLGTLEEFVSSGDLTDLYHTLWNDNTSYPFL
Summary of the method: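 For each ungapped eight-base word taken together with its reverse complement, the Universal PBM Analysis Suite assigned an E-score. Binding data came from GST-tagged yeast transcription factors, applied at about 100-200 nM, on universal all-10-mer Agilent arrays made double-stranded by primer extension. Fluorescent anti-GST marked bound protein, and scans were normalised with masliner.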

Going from CGGAATCA to AGGAATCC, the “PBM E-score” value falls from 0.456 to 0.0872.

Compared with AGGAATCA, CGGAATCC is higher in “PBM E-score” value: -0.0475 for the first, 0.461 for the second.

First: CCGAATCC
Second: CTTGGGCC
The “PBM E-score” value of the first is higher: 0.336 for the first, -0.0633 for the second.

First: GTATCTGA
Second: ACGTCTCG
The “PBM E-score” value of the first is lower: -0.146 for the first, -0.0164 for the second.

First: AAAGTCTC
Second: TTAGCGAA
The “PBM E-score” value of the first is lower: -0.186 for the first, 0.0125 for the second.

Compared with GCTACCAC, CGGGGATA is higher in “PBM E-score” value: -0.16 for the first, 0.33 for the second.

First: ACGGGATA
Second: ACGGGATC
The “PBM E-score” value of the first is higher: 0.38 for the first, 0.275 for the second.

Going from CTGGGATA to CCGGGATA, the “PBM E-score” value rises from 0.0272 to 0.388.

Compared with GCGGGATA, CCGGGAGA is higher in “PBM E-score” value: 0.322 for the first, 0.369 for the second.

Compared with CCGGGATC, CGGGGATC is lower in “PBM E-score” value: 0.453 for the first, 0.28 for the second.

Going from CGGGGAGA to CCGGGAGG, the “PBM E-score” value rises from 0.28 to 0.334.

First: ACGGGATG
Second: AAGGAATG
The “PBM E-score” value of the first is higher: 0.283 for the first, 0.126 for the second.

Going from CGCGTCCG to CTTCGCGC, the “PBM E-score” value rises from 0.272 to 0.274.

First: ATCTAAAC
Second: GCTGGCAA
The “PBM E-score” value of the first is lower: -0.113 for the first, 0.0154 for the second.

Compared with CTCGGTCA, CACCGGAA is higher in “PBM E-score” value: 0.00197 for the first, 0.46 for the second.

Going from AACCGGAA to TACCGGCA, the “PBM E-score” value falls from 0.435 to 0.214.

Compared with CACCGGGA, AACCGGAT is higher in “PBM E-score” value: 0.272 for the first, 0.316 for the second.

First: GACCGGCA
Second: GACCGGAC
The “PBM E-score” value of the first is lower: 0.0622 for the first, 0.28 for the second.

First: GACCGGAA
Second: TACCGGTA
The “PBM E-score” value of the first is higher: 0.401 for the first, 0.103 for the second.

Compared with AACCGGAG, CACCGGAC is higher in “PBM E-score” value: 0.326 for the first, 0.341 for the second.

Going from TACCGGAA to AAATAGTA, the “PBM E-score” value falls from 0.44 to 0.152.

First: AGAGCAAC
Second: CCTATGGA
The “PBM E-score” value of the first is lower: -0.197 for the first, -0.127 for the second.

Going from CCTAGGTA to AAAAGCAC, the “PBM E-score” value falls from -0.174 to -0.291.

Going from AAAGACTA to CGTTTTAG, the “PBM E-score” value falls from -0.113 to -0.195.

Compared with GGGCGTCA, CGGAATGA is higher in “PBM E-score” value: 0.0172 for the first, 0.435 for the second.

Compared with GGGAATGA, AGGAATGA is lower in “PBM E-score” value: 0.219 for the first, -0.0139 for the second.

First: CTGAATGC
Second: CGGAATGC
The “PBM E-score” value of the first is lower: -0.0711 for the first, 0.434 for the second.

Compared with AGGAATGC, AGATCGTA is lower in “PBM E-score” value: -0.0575 for the first, -0.304 for the second.

Going from ATCTCAGG to ATTGTCGG, the “PBM E-score” value rises from 0.00088 to 0.193.

Going from GATCTACC to AGTGTTCC, the “PBM E-score” value rises from 0.00285 to 0.301.

Going from CCCGTTCC to ATGGTTCA, the “PBM E-score” value falls from 0.347 to 0.0467.

Going from CGTGTTCC to CTGGTTCC, the “PBM E-score” value falls from 0.383 to 0.264.

Going from ACCGTTCT to CTTGTTCC, the “PBM E-score” value rises from -0.0192 to 0.207.

Compared with CGTGTTCA, ATTGTTCG is higher in “PBM E-score” value: -0.0434 for the first, 0.194 for the second.

First: ACCGTTCC
Second: ATGGTTCC
The “PBM E-score” value of the first is lower: 0.364 for the first, 0.371 for the second.

First: ATTGTTCC
Second: CCTACTCG
The “PBM E-score” value of the first is higher: 0.378 for the first, 0.101 for the second.

Compared with ACCAGCAA, CACCGACC is lower in “PBM E-score” value: 0.0732 for the first, 0.0698 for the second.

Going from ACTGAGCG to GGACAATA, the “PBM E-score” value rises from -0.185 to 0.28.

Compared with TATTTACA, CCAGTTCC is higher in “PBM E-score” value: -0.097 for the first, 0.318 for the second.

Going from ACAGTTCT to ACAGTTCC, the “PBM E-score” value rises from 0.082 to 0.387.

Compared with CGCAGAAG, CGGGGAAA is higher in “PBM E-score” value: -0.09 for the first, 0.246 for the second.

First: AGCGGAAA
Second: GGCGGAAC
The “PBM E-score” value of the first is lower: 0.391 for the first, 0.467 for the second.

Compared with CGCGGAAG, CGTGGAAG is lower in “PBM E-score” value: 0.454 for the first, 0.208 for the second.

Going from CGCGGAAA to AGGGGAAA, the “PBM E-score” value falls from 0.476 to -0.0896.

Going from AGAGGAAA to GGCAGAAC, the “PBM E-score” value rises from 0.0754 to 0.123.

First: CGTGGAAA
Second: GGGGGAAC
The “PBM E-score” value of the first is higher: 0.243 for the first, -0.165 for the second.

First: AATTCGAT
Second: AGCCTCGG
The “PBM E-score” value of the first is lower: 0.0319 for the first, 0.156 for the second.

First: GGAGGAAA
Second: AGCGGAAG
The “PBM E-score” value of the first is lower: 0.0123 for the first, 0.341 for the second.

Going from TGCGGGAA to AGCGGAAC, the “PBM E-score” value rises from 0.313 to 0.457.

Going from AGCGGACT to AGGGGAAC, the “PBM E-score” value falls from -0.0134 to -0.0871.

First: AGAGGAAC
Second: GGCGGAAA
The “PBM E-score” value of the first is lower: -0.066 for the first, 0.361 for the second.

Going from TGCGGAAA to TGCGGACA, the “PBM E-score” value falls from 0.357 to 0.237.

Compared with AGCGGAAT, GGGGGAAA is lower in “PBM E-score” value: 0.392 for the first, 0.138 for the second.

Compared with CCGCCGAA, CCCAACTC is lower in “PBM E-score” value: 0.277 for the first, 0.16 for the second.

Going from ACCCTCGG to CGTCGTAA, the “PBM E-score” value falls from 0.156 to -0.0777.

Compared with CGCATCAC, AGGCAACG is higher in “PBM E-score” value: -0.0776 for the first, 0.00606 for the second.

Going from ACAACCGC to AAAACTAC, the “PBM E-score” value falls from 0.202 to 0.179.

Going from AATCGGAG to TATCGGCA, the “PBM E-score” value falls from 0.276 to 0.101.

Going from GATCGGAC to AATCGGAA, the “PBM E-score” value rises from 0.362 to 0.445.

First: GATCGGGC
Second: TATCGGAA
The “PBM E-score” value of the first is lower: 0.142 for the first, 0.419 for the second.

First: AATCGGAC
Second: CATCGGAG
The “PBM E-score” value of the first is higher: 0.212 for the first, 0.0478 for the second.

Compared with CATCGGAA, AATCGGAT is lower in “PBM E-score” value: 0.422 for the first, 0.317 for the second.

First: TATCGGGA
Second: CATCGGAC
The “PBM E-score” value of the first is higher: 0.228 for the first, 0.143 for the second.

Going from CCTTTAGA to GCAGAATA, the “PBM E-score” value rises from -0.22 to -0.0373.

First: CCTTCCTA
Second: TCGGTAGA
The “PBM E-score” value of the first is lower: -0.401 for the first, -0.027 for the second.

Compared with AAAGTTGA, AACGGCTC is higher in “PBM E-score” value: -0.0975 for the first, 0.0795 for the second.

Compared with ACGTTACG, AATTTGCT is higher in “PBM E-score” value: -0.211 for the first, -0.114 for the second.

Going from CTGCTCCC to GACCCGCA, the “PBM E-score” value rises from -0.0396 to 0.0817.

Going from GATCGGTA to GATCGGGA, the “PBM E-score” value rises from 0.146 to 0.171.

Compared with GATCGGAA, GTGCTTCA is lower in “PBM E-score” value: 0.424 for the first, -0.0273 for the second.

First: AGCTTAAG
Second: GGGCCCAA
The “PBM E-score” value of the first is lower: -0.0452 for the first, 0.0863 for the second.

Compared with AAGTGAGG, CCCCCGGG is higher in “PBM E-score” value: -0.173 for the first, 0.364 for the second.

First: CCCCCCGG
Second: ACCGGGGG
The “PBM E-score” value of the first is higher: 0.132 for the first, 0.0642 for the second.

First: ACCCGGGG
Second: AAACCCGC
The “PBM E-score” value of the first is higher: 0.357 for the first, 0.258 for the second.

Going from ACCCCGGG to ACCCCCGG, the “PBM E-score” value falls from 0.376 to 0.17.

Going from AACCGGGG to AAACCCGA, the “PBM E-score” value rises from 0.199 to 0.243.

Going from ACCCCGTG to CCCCCGCG, the “PBM E-score” value rises from 0.181 to 0.349.

Compared with AAACCCGG, ATAGATTA is lower in “PBM E-score” value: 0.401 for the first, -0.0055 for the second.

Going from CCAATAGG to CGAGATAC, the “PBM E-score” value rises from -0.154 to 0.128.

Compared with GGTAAAGA, ATGTCTGA is lower in “PBM E-score” value: -0.0497 for the first, -0.106 for the second.

First: ATCCAAAA
Second: GGCCCCGA
The “PBM E-score” value of the first is lower: -0.00928 for the first, 0.181 for the second.

Compared with GGCAGCCA, GTATCTAA is higher in “PBM E-score” value: 0.0184 for the first, 0.0522 for the second.

First: CTGAGAAA
Second: CGCAATGC
The “PBM E-score” value of the first is lower: -0.236 for the first, -0.0405 for the second.

First: ACAGTGAC
Second: CACCGGGG
The “PBM E-score” value of the first is higher: 0.0756 for the first, 0.0593 for the second.

Compared with AACCCCGG, AACCCGGG is higher in “PBM E-score” value: 0.312 for the first, 0.424 for the second.

First: CCCCGGCC
Second: AACCCGGT
The “PBM E-score” value of the first is lower: 0.0967 for the first, 0.258 for the second.

In the case of CCCCGGGG, the “PBM E-score” value is reported as 0.412.
